Data taken from PubChem BioAssay (Tox21).
Records with an inconclusive call do not appear. The source made the active and inactive calls. Unless noted, calls follow the shape of the dose curve; as a rule, active = well fitted curve in the direction sought with a large enough effect in the repeat runs; inconclusive = weak or mixed curves; inactive = no such curve, though single readings can be large; an effect the other way counts as inactive or inconclusive.

Experiments:
[1] = qHTS assay to identify small molecule agonists of the estrogen receptor alpha (ER-alpha) signaling pathway in the presence of an antagonist - cell viability counter screen (AID 1259386);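 also: cells exposed to compounds for 22 h at 37 °C before the viability read; nearly all actives have a fitted effect of over 30% in size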; also: potency is read from the fitted curve at half-maximal effect; as to activity change, negative = cytotoxicity: series mostly up to about 92 µM
Summary of the method: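 Using estrogen-depleted VM7Luc4E2 cells, the 15-concentration compound series was applied together with 10.0nM ICI-182,780 and incubated 22hr at 37C/5% CO2. Cell viability was then scored by CellTiter-Fluor.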

[2] = target: Progesterone receptor (Homo sapiens) (UniProt P06401); experiment: qHTS assay to identify small molecule agonists of the progesterone receptor (PR) signaling pathway (AID 1346784; calls by dose curve; also: nearly all actives have a fitted effect of over 30% in size; also: potency is read from the fitted curve at half-maximal effect)
Chain of Progesterone receptor (Homo sapiens) (P06401 whole entry, looked up): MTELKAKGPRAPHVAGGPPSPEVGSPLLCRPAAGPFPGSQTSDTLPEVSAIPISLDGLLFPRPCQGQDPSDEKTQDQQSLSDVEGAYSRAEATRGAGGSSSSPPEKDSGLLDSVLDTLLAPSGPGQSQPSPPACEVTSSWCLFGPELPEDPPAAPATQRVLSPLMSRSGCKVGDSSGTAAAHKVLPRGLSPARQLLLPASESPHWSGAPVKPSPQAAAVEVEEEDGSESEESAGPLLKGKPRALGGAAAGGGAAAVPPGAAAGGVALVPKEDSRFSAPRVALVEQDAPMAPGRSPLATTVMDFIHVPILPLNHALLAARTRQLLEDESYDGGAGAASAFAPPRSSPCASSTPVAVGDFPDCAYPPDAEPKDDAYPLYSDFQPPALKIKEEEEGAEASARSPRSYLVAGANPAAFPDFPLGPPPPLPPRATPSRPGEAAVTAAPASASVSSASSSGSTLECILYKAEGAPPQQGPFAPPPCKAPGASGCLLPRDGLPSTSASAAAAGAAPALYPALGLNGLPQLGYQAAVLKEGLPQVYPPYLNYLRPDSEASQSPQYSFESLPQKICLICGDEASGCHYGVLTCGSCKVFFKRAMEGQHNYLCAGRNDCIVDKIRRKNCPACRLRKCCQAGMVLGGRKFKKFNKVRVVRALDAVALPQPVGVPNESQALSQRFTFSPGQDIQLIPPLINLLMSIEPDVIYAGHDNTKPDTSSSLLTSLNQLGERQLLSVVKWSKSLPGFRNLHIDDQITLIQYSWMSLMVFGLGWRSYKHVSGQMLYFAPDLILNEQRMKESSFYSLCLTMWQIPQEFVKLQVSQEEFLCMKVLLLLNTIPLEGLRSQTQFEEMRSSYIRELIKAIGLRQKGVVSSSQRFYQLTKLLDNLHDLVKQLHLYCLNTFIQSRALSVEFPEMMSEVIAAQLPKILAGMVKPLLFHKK
Summary of the method: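 Seed PR-UAS-bla HEK 293T cells (2% charcoal-stripped FBS), incubate 6 hr at 37C; add compounds in DMSO, 16 hr at 37C; add LiveBLAzer B/G substrate, 2 hr RT; read fluorescence intensity.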

[3] = target: Progesterone receptor (Homo sapiens) (UniProt P06401); experiment: qHTS assay to identify small molecule antagonists of the progesterone receptor (PR) signaling pathway (AID 1346795; active = well fitted inhibition curve with a large enough effect in the signal ratio in the repeat runs, not every such curve was filed as active; the % refers to the signal ratio; also: potency is read from the fitted curve at half-maximal effect)
Summary of the method: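 Screening used a GripTite HEK293T line with PR-responsive UAS-beta-lactamase. Cells were challenged with compound in the presence of 1 nM R5020 final for 16 hr at 37C; B/G FRET substrate, 2 hr room temperature, fluorescence.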

[4] = qHTS assay to identify small molecule antagonists of the progesterone receptor (PR) signaling pathway - cell viability counter screen (AID 1346798); also: nearly all actives have a fitted effect of over 50% in size; also: potency is read from the fitted curve at half-maximal effect; as to activity change, negative = cytotoxicity: series mostly up to about 92 µM
Summary of the method: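 Measures cytotoxicity in parallel with the PR antagonist reporter read: HEK293T PR-UAS-bla cells get compound and R5020 for 16 hr, and remaining viable cells are quantified by CellTiter-Glo luminescence.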

[5] = qHTS assay to identify small molecule agonists of the progesterone receptor (PR) signaling pathway - cell viability counter screen (AID 1346799; calls by dose curve; also: nearly all actives have a fitted effect of over 45% in size)
Summary of the method: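 Using the same plates as the PR reporter screen, HEK293T PR-UAS-bla cells received compounds for 16 hr at 37C and were then lysed with CellTiter-Glo; luminescence was read 30 min later at room temperature.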

[6] = qHTS assay to identify small molecule antagonists of the TGF-beta/Smad signaling pathway - cell viability counter screen (AID 1346824); also: nearly all actives have a fitted effect of over 50% in size
Summary of the method: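 SBE-bla HEK 293T cells were plated overnight at 37 C, then given compounds in DMSO plus TGF-beta1 (added as 0.25 ng/mL solution) for 5 hr. After the bla read, CellTiter-Glo was added to the same wells and luminescence read after 30 min at room temperature.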

[7] = qHTS assay to identify small molecule agonists of the TGF-beta/Smad signaling pathway - cell viability counter screen (AID 1346829); also: top concentration of the series differs between compounds; nearly all actives have a fitted effect of over 45% in size
Summary of the method: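 Luminescence from CellTiter-Glo, read after a 30 min room-temperature incubation, gives cell viability of SBE-bla HEK 293T cells treated 5 hr with compounds at 37 C.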

[8] = qHTS assay to identify small molecule agonists of the TGF-beta/Smad signaling pathway (AID 1346859; active = well fitted activation curve with a large enough effect in the signal ratio in the repeat runs, not every such curve was filed as active; the % refers to the signal ratio; also: series mostly up to about 77 µM)
Summary of the method: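 Beta-lactamase reporter activity downstream of Smad binding elements was measured in stably transfected HEK 293T cells; compounds were incubated for 5 hr, substrate for 2 hr at room temperature.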

[9] = target: Thyrotropin-releasing hormone receptor (Homo sapiens) (UniProt P34981); experiment: qHTS assay to identify small molecule antagonists of the thyrotropin-releasing hormone receptor (TRHR) signaling pathway (AID 1346877; active = well fitted inhibition curve with a large enough effect in the repeat runs, not every such curve was filed as active; also: series mostly up to about 51 µM)
Chain of Thyrotropin-releasing hormone receptor (Homo sapiens) (P34981 whole entry, looked up): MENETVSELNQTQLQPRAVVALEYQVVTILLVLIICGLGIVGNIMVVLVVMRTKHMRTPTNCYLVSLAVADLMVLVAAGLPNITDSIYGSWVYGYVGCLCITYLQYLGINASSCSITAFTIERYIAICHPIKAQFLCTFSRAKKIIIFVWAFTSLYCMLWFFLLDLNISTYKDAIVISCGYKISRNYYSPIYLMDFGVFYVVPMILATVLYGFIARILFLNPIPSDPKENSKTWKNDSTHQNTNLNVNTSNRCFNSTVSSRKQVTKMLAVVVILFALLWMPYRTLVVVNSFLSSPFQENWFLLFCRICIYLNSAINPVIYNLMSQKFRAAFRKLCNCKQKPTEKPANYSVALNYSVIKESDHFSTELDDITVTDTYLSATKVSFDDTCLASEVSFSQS
Summary of the method: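 Calcium signal in dye-loaded TRHR/HEK293 cells; compounds added 5 min before TRH (1 nM final); fluorescence monitored 3 min at 1 s steps.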

[10] = target: Thyrotropin-releasing hormone receptor (Homo sapiens) (UniProt P34981); experiment: qHTS assay to identify small molecule agonists of the thyrotropin-releasing hormone receptor (TRHR) signaling pathway (AID 1346891; calls by dose curve; also: potency is read from the fitted curve at half-maximal effect;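 as to activation: HEK293 cells expressing TRHR with calcium dye readout; series mostly up to about 58 µM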)
Summary of the method: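 Overnight-plated (18 h, 37 °C, 5% CO2) TRHR-Hek293 cells; 2 h calcium dye at 37 °C; compound in DMSO; 3-min kinetic fluorescence read.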
% is scaled to controls: 0 for no effect and ±100 for the full control effect.

CCCCN(CCCC)C(=S)[S-].CCCCN(CCCC)C(=S)[S-].[Ni+2]
inactive: Potency [1] | Potency [2] | Potency [3] | Potency [4] | Potency [5] | Potency [6] | Potency [7] | outcome [8]

C#CCO
inactive: Potency [1] | Potency [2] | Potency [3] | Potency [4] | Potency [5] | Potency [6] | Potency [7] | outcome [8] | Potency [9] | Potency [10]

CC(=O)[O-].CC(=O)[O-].O.O.O.[Pb+2]
inactive: Potency [1] | Potency [2] | Potency [3] | Potency [4] | Potency [5] | Potency [6] | Potency [7] | outcome [8]

[O]=[Cr][O][Cr]=[O]
inactive: Potency [1] | Potency [2] | Potency [3] | Potency [4] | Potency [5] | Potency [6] | Potency [7] | outcome [8] | Potency [9] | Potency [10]

Clc1cc(Cl)c(-c2cc(Cl)c(Cl)cc2Cl)cc1Cl
active: Potency [3] 10.2 µM
inactive: Potency [1] | Potency [2] | Potency [4] | Potency [5] | Potency [6] | Potency [7] | outcome [8] | Potency [9] | Potency [10]

Clc1c(Cl)c(Cl)c(Cl)c(Cl)c1Cl
inactive: activity change, negative = cytotoxicity [1] 1.86% [at 8.39 µM] | activation [2] -0.806% [at 8.39 µM] | activity change, negative = inhibition [3] -1.77% [at 8.39 µM] | activity change, negative = cytotoxicity [4] -0.673% [at 8.39 µM] | activity change, negative = cytotoxicity [5] 14.7% [at 8.39 µM] | viability change, negative = cytotoxic [6] 1.21% [at 6.97 µM] | activation [8] -0.619% [at 6.97 µM] | activity, negative = inhibition [9] 0.118% [at 4.65 µM]

CCC1(CC)C(=O)N=C(O)NC1=O
inactive: Potency [1] | Potency [2] | Potency [3] | Potency [4] | Potency [5] | Potency [6] | Potency [7] | outcome [8] | Potency [9] | Potency [10]

COc1ccc2c(c1OC)C(=O)O[C@@H]2[C@H]1c2cc3c(cc2CCN1C)OCO3
active: Potency [1] 6.05 µM
inactive: Potency [2] | Potency [3] | Potency [4] | Potency [5] | Potency [6] | Potency [7] | outcome [8] | Potency [9] | Potency [10]

ClCBr
inactive: Potency [1] | Potency [2] | Potency [3] | Potency [4] | Potency [5] | Potency [6] | outcome [8] | Potency [9]

O=[N+]([O-])C(Br)Br
inactive: Potency [1] | Potency [2] | Potency [3] | Potency [4] | Potency [5] | Potency [6] | Potency [7] | outcome [8] | Potency [9]

CC(=O)[O-].CC(=O)[O-].O.O.[Zn+2]
inactive: Potency [1] | Potency [2] | Potency [3] | Potency [4] | Potency [5] | Potency [6] | outcome [8]

CCCCc1ccccc1
inactive: Potency [1] | Potency [2] | Potency [3] | Potency [4] | Potency [5] | Potency [6] | Potency [7] | outcome [8]

[Cl-].[Cl-].[Sn+2]
inactive: Potency [1] | Potency [2] | Potency [3] | Potency [4] | Potency [5] | Potency [6] | outcome [8]

COc1cnc(OC)n2nc(NS(=O)(=O)c3c(OCC(F)F)cccc3C(F)(F)F)nc12
inactive: Potency [1] | Potency [2] | Potency [3] | Potency [4] | Potency [5] | Potency [6] | Potency [7] | outcome [8] | Potency [9] | Potency [10]

CC(=O)[O-].CC(=O)[O-].CC(=O)[O-].[Sb+3]
inactive: activity change, negative = cytotoxicity [1] -1.24% [at 3.27 µM] | activation [2] 3.93% [at 3.27 µM] | activity change, negative = inhibition [3] -5.92% [at 3.27 µM] | activity change, negative = cytotoxicity [4] 10.2% [at 3.27 µM] | activity change, negative = cytotoxicity [5] 7.1% [at 3.27 µM] | viability change, negative = cytotoxic [6] -1.18% [at 2.72 µM] | activity change, negative = cytotoxicity [7] 2.52% [at 2.72 µM] | activation [8] -3.71% [at 2.72 µM]

C=CCBr
inactive: Potency [1] | Potency [2] | Potency [3] | Potency [4] | Potency [5] | Potency [6] | Potency [7] | outcome [8] | Potency [9] | Potency [10]

Oc1ccc(Cl)c(Cl)c1
inactive: Potency [1] | Potency [2] | Potency [5] | Potency [6] | Potency [7] | outcome [8] | Potency [9]
active: Potency [3] 26.9 µM

CCOP(=S)(OCC)SC(CCl)N1C(=O)c2ccccc2C1=O (stereo unspecified)
active: Potency [3] 27.3 µM
inactive: Potency [1] | Potency [2] | Potency [4] | Potency [6] | Potency [7] | outcome [8] | Potency [9]

CCC1COC(Cn2cncn2)(c2ccc(Cl)cc2Cl)O1 (stereo unspecified)
inactive: Potency [1] | Potency [2] | Potency [4] | Potency [6] | Potency [7] | outcome [8] | Potency [9] | Potency [10]
active: Potency [3] 27.3 µM

S=C=NCCc1ccccc1
inactive: Potency [1] | Potency [2] | Potency [6] | Potency [7] | outcome [8]
active: Potency [3] 19.4 µM | Potency [4] 21.7 µM

Nc1nc(N)c(N)c(N)n1
active: Potency [2] 7.74 µM | Potency [10] 39.1 µM
inactive: Potency [1] | Potency [3] | Potency [4] | Potency [6] | Potency [7] | Potency [9]

O=Cc1ccccc1
inactive: Potency [1] | Potency [2] | Potency [3] | Potency [4] | Potency [6] | Potency [7] | outcome [8] | Potency [9] | Potency [10]

CNC(=O)CSP(=O)(OC)OC
inactive: Potency [1] | Potency [2] | Potency [3] | Potency [4] | Potency [6] | Potency [7] | outcome [8]

NC(=O)C(Cl)Cl
inactive: Potency [1] | Potency [2] | Potency [3] | Potency [5] | Potency [6] | Potency [7] | outcome [8] | Potency [9]

Clc1ccc(C(c2ccc(Cl)cc2)C(Cl)Cl)cc1
inactive: Potency [1] | Potency [2] | Potency [4] | Potency [6] | outcome [8]
active: Potency [3] 7.82 µM
